Active and inactive are the calls of the source. Rule for the calls: active = hit-call score of the fitted dose curve at least 0.9, where 1 is the maximum; inactive = score below 0.9.
Each compound was assayed on Cellular tumor antigen p53 (Homo sapiens) (UniProt P04637) (assay: LTEA_HepaRG_TP53: Life Technologies and Expression Analysis (LTEA) Assay for Tumor Protein P53 (TP53) using HepaRG (AID 2283537)). Settings: mRNA level, 48 h; actives raise or lower the signal.
Experimental: LTEA_HepaRG is a cell based, multiplexed-readout assay that uses HepaRG, a human liver cell line, with measurements taken at 48 hours after chemical dosing on a 96-well plate.LTEA_HepaRG_TP53 is one of 102 assay component(s) measured in the LTEA HepaRG cell culture assay. It is a marker of Oxidative Stress.Data from the assay component LTEA_HepaRG_TP53 was analyzed into 1 endpoint. This assay endpoint, LTEA_HepaRG_TP53, was analyzed with bidirectional fitting relative to DMSO as the negative control and baseline of activity. Using a type of inducible reporter, measures of mRNA induction for gain or loss-of-signal activity can be used to understand regulation of transcription factor activity. To generalize the intended target to other relatable targets, this assay endpoint is annotated to the dna binding intended target family, where the subfamily is tumor suppressor.
A total of 1060 chemcials from the ToxCast library were tested in eight-point concentration-response experiments. Cell culture and cytotoxicity assays were conducted at Thermo Fisher Scientific's Custom Services facility (Madison, WI). A single lot of human HepaRG cells (Thermo Fisher Scientific, Frederick, MD) was used for the cell culture experiments. 96-well format collagen type I coated plates of human HepaRG cells were prepared using established methods. Briefly, cryopreserved HepaRG cells were thawed, plated at a density of approximately 100,000 cells/well in HepaRG Thaw, Plate, and General Purpose media (HPRG770, Thermo Fisher Scientific), and incubated for 48 hours. 0.5% DMSO was selected as vehicle control to balance the requisite need of DMSO in HepaRG cultures to maintain differentiation (for example, baseline metabolism, proportions of hepatocytes vs. cholangiocytes), while enabling further hepatic receptor pathway activation (for example, PXR and CAR) in response to chemical exposure. 48 hours after plating, the culture medium was replaced with HepaRG Serum-Free Incudtion Media. Cells were exposed to each test chemical in duplicate and maintained in CO2 incubators for another 48 hours. Chemical plates were thawed to room temperature and 200x concentrations of treatment groups were prepared. 8-point conentration-reponse curves were made with the highest exposure at 100 uM, followed by half-log dilutions, all in 0.5% DMSO. Each test plate contained variouse controls, induction positive controls (1mM phenobarbital), cytotoxicity positive controls ([…] aflatoxin B1), vehicle controls (0.5% DMSO), and total lysis controls (0.5% DMSO). Cell morphology images were taken using an Essen IncuCyte FLR automated microscope, with six 96-well plates imaged in about 24 minutes. Images were captured and exported and JPEG files. Spent culture media was transfered to black-well plates for the LDH assay, and remaining media was sorted at -80 C for later use. Cells were treated with RLT buffer and frozen until shipped for gene expression analysis. Total RNA was isolated from the cell suspension in 75 uL of Buffer RLT (Qiagen, Germantown, MD 20874) by Quintiles/Expression Analysis (Durham, NC) using a custom isolation procedure. Total RNA from each plate well was transferred to a preamplification plate. Fluidigm's 96.96 Dynamic ArrayTM (Fluidigm, Amsterdam, the Netherlands) technology was used for gene expression analyses by quantitative reverse transcription polymerase chain reaction (qRT-PCR, performed by Quintiles/Expression Analysis, Durham, NC)89. Standard TaqManTM Assays (Applied Biosystems/ThermoFisher Scientific, Foster City, CA) were used to assess the expression of 93 genes selected based on their selectivity and sensitivity to important hepatic receptors known to be modulated by environmental chemicals; importance in human hepatocyte functionality; and hepatotoxicity. […]

Cellular tumor antigen p53 (Homo sapiens), sequence (P04637 whole entry, looked up): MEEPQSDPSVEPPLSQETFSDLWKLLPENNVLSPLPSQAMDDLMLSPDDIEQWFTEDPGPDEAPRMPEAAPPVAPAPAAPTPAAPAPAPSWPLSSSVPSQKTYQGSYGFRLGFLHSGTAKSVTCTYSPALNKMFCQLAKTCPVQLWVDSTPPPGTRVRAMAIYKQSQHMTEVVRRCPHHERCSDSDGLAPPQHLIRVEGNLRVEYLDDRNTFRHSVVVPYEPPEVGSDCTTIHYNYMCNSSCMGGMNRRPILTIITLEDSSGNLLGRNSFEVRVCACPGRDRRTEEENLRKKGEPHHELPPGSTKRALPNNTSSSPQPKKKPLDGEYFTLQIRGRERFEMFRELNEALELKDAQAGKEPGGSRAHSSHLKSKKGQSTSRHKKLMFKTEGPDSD

| SMILES | outcome | AC50 |
| --- | --- | --- |
| Cn1sc(Cl)cc1=O | inactive | – |
| CCN1CCC2(CC1)COc1cc3c(cc12)N(C(=O)c1ccc(-c2ccc(-c4nnc(C)o4)cc2C)cc1)CC3 | – | 46.8 µM (active) |
| CN(C)N=O | inactive | – |
| ClCC(Cl)CCl | inactive | – |
| O=C(O)C(F)(F)C(F)(F)C(F)(F)C(F)(F)C(F)(F)C(F)(F)C(F)(F)C(F)(F)C(F)(F)C(F)(F)F | inactive | – |
| C[C@@H]1C[C@@H]([C@H](O)CC2CC(=O)NC(=O)C2)C(=O)[C@@H](C)C1 | – | 12 µM (active) |
| C=C(C)C(=O)[O][Sn]([CH2]CCC)([CH2]CCC)[CH2]CCC | inactive | – |
| C=CC(=O)OCCCCCC(C)C | inactive | – |
| Oc1cccc2cccnc12 | inactive | – |
| O=C(O)C(F)(F)C(F)(F)C(F)(F)C(F)(F)C(F)(F)C(F)(F)F | inactive | – |
| CC(=O)[O][Hg][c]1ccccc1 | – | 0.193 µM (active) |
| O=[N+]([O-])c1ccc(O)c([N+](=O)[O-])c1 | – | 13.2 µM (active) |
| CCOP(=S)(OCC)SCSP(=S)(OCC)OCC | – | 0.217 µM (active) |
| CCC(C)(C)c1ccc(O)c(C(C)(C)CC)c1 | inactive | – |
| CC(C)(C)c1cc(O)ccc1O | inactive | – |
| CC(C)(c1ccccc1)c1ccc(O)c(C(C)(C)c2ccccc2)c1 | inactive | – |

| SMILES | outcome | AC50 |
| --- | --- | --- |
| CC(C)(OO)c1ccccc1 | inactive | – |
| NC(=O)O | inactive | – |
| Cc1ccccc1N | inactive | – |
| O=C(O)C(Cl)(Cl)Cl | inactive | – |
| CC(C)(C)CC(C)(C)c1ccc(O)cc1 | inactive | – |
| CCC(=O)C(CC(C)N(C)C)(c1ccccc1)c1ccccc1 (stereo unspecified) | inactive | – |
| ClC1(Cl)C2(Cl)C3(Cl)C4(Cl)C(Cl)(Cl)C5(Cl)C3(Cl)C1(Cl)C5(Cl)C24Cl (stereo unspecified) | inactive | – |
| O=C1C2(Cl)C3(Cl)C4(Cl)C(Cl)(Cl)C5(Cl)C3(Cl)C1(Cl)C5(Cl)C24Cl (stereo unspecified) | – | 22.6 µM (active) |
| CCCCCCCCc1ccc(O)cc1 | – | 0.418 µM (active) |
| O=c1[nH]c(=O)[nH]c(=O)[nH]1 | inactive | – |
| CC12CC1(C)C(=O)N(c1cc(Cl)cc(Cl)c1)C2=O (stereo unspecified) | inactive | – |
| CCOP(=S)(OCC)Oc1nc(Cl)c(Cl)cc1Cl | inactive | – |
| C[C@]12CCC(=O)C[C@@H]1CC[C@@H]1[C@@H]2CC[C@]2(C)[C@@H](O)CC[C@@H]12 | inactive | – |
| O=C(Nc1ccc2[nH]ccc2c1)c1cc2cc(F)ccc2n1Cc1cccc(F)c1 | – | 12.4 µM (active) |
| COc1cc(-c2ccc(N)c(OC)c2)ccc1N | inactive | – |

Source: PubChem BioAssay (EPA / NIEHS)
